# According to PubChem BioAssay (NCI):
# About 83,000 compounds went through this panel and 20% of them were active in at least one assay; those are over-represented in the sample as a whole.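 In brief: 96-well plates, 48 h treatment, single concentration, percent growth endpoint.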 Unmarked numbers belong to inactive results. Calls of active or inactive are those of the source. The calls were made as follows: active = growth percent below 10; inactive = the rest.
# What was measured:
# Experiment in all cases: NCI-60 one-dose screen, 48 h (100 = growth as untreated, 0 = no growth, -100 = all killed)
# Conditions in all cases: 10 µM unless noted
# [1] = test system: DU-145 prostate
# [2] = test system: K-562 leukemia
# [3] = test system: MALME-3M melanoma
# [4] = test system: MDA-MB-231 breast
# [5] = test system: SF-268 CNS
# [6] = test system: SF-295 CNS
# [7] = test system: SF-539 CNS
# [8] = test system: UACC-257 melanoma
# [9] = test system: M14 melanoma
# [10] = test system: HCT-15 colon
# [11] = test system: HT29 colon
# [12] = test system: SNB-75 CNS
# [13] = test system: SNB-19 CNS
# [14] = test system: U251 CNS
# [15] = test system: PC-3 prostate
# [16] = test system: SK-MEL-5 melanoma
# [17] = test system: UACC-62 melanoma
# [18] = test system: LOX IMVI melanoma
# [19] = test system: SK-MEL-28 melanoma
# [20] = test system: RXF 393 renal
SMILES,growth [1],growth [2],growth [3],growth [4],growth [5],growth [6],growth [7],growth [8],growth [9],growth [10],growth [11],growth [12],growth [13] [%],growth [14],growth [15],growth [16],growth [17],growth [18],growth [19],growth [20]
CC(=O)Nc1ccc(Cl)cc1Cl,111%,64.9%,112%,100%,97.4%,83.8%,98.3%,124%,102%,118%,103%,91.2%,97.8,103%,308%,95.7%,96.4%,93.8%,157%,
NC(N)=N/N=C\c1cccc(OCc2ccccc2)c1,101%,27.1%,85.8%,76%,,85.1%,77.5%,70.8%,59.7%,45%,1.4% (active),63.8%,83.2,23.3%,71.5%,33%,84.9%,51%,86%,62.1%
NS(=O)(=O)c1ccc(N2N=C(c3ccc(Br)cc3)CC2c2cn(-c3ccccc3)nc2-c2ccc(Cl)cc2)cc1 (stereo unspecified),94.7%,63%,,99%,84.7%,92.7%,104%,96.7%,83.7%,78.7%,76.6%,92.4%,96,86.9%,73.3%,99.7%,82.5%,88%,108%,88.9%
Cc1cc(O)ccc1C1=NN(c2ccc(S(N)(=O)=O)cc2)C(=O)CC1,89.9%,15.7%,45.3%,73.8%,68.5%,30.4%,45.1%,59.7%,29.7%,35.2%,11.2%,63%,82.3,53%,50.7%,25.2%,27.2%,63%,58%,
CCNS(=O)(=O)c1ccc(C)cc1,96.5%,105%,104%,113%,,104%,102%,107%,106%,98.5%,117%,85.2%,103,105%,95.7%,140%,106%,100%,115%,113%
CCOc1c(C#N)c2c(N)ncnc2n1C1OC(CO)C(O)C1O (stereo unspecified),-10.5% (active),0.169% (active),59.2%,87.1%,25.2%,71.3%,62.5%,83.5%,35%,23.1%,22.6%,62.4%,72.7,35.4%,16.2%,79%,49.8%,18.9%,20.4%,
COc1ccc(/C=C2\CCCC3=C2N=C2SC(C)=NN2C3c2ccc(OC)c(OC)c2)cc1OC (stereo unspecified),16.1%,14.5%,,28.6%,39%,25.3%,6.88% (active),51.9%,19.8%,28.3%,4.84% (active),27.7%,45,15.5%,40%,24.2%,34.6%,1.41% (active),58.9%,40.4%
Fc1ccc(-c2nnc(N3CCOCC3)c3ccccc23)cc1,104%,99%,82.9%,107%,103%,,99.2%,94.7%,93.9%,99.1%,111%,101%,88.8,108%,95.8%,96.9%,96.1%,104%,106%,
COc1cc(C2C=C(C)N=C3SC=NN32)cc(OC)c1OC (stereo unspecified),115%,108%,,104%,111%,107%,99.1%,94.8%,109%,106%,,105%,95.9,93.5%,72.7%,103%,100%,95.8%,100%,113%
O=C(Nc1ccccc1)C(CCCCN1C(=O)c2ccccc2C1=O)N1C(=O)c2ccccc2C1=O (stereo unspecified),95.4%,82.8%,,109%,99.8%,101%,111%,106%,105%,102%,107%,88.5%,101,102%,98.5%,101%,98.9%,101%,107%,110%
CCc1ccc2c(c1)N(CCO)C1=C(C(=O)OC1)C2c1cccc(Br)c1 (stereo unspecified),12%,14.8%,,34.9%,47.2%,-19.3% (active),-8.23% (active),63.4%,10.8%,26.3%,3.88% (active),2.55% (active),37.9,24%,30.1%,33.2%,35.5%,42.2%,49%,10.9%
COC(=O)c1cc2oc(/C=N/NC(=O)c3cc4oc(-c5cccc(C(F)(F)F)c5)cc4[nH]3)cc2n1Cc1ccccc1,111%,91.3%,6.57% (active),104%,84.8%,,92.4%,-29.3% (active),121%,98.1%,104%,84.4%,112,101%,90.3%,108%,83.4%,97.6%,113%,
COc1ccc(/C(=C\c2cc(OC)c(OC)c(OC)c2)C(=O)Nc2nc3ccc(Cl)cc3s2)cc1,93%,,93.8%,90.9%,71.1%,,100%,92.1%,105%,93.2%,88.3%,89%,105,90.8%,87.5%,87.6%,77.6%,92.5%,107%,109%
C=CCOc1c(Br)cc(Br)cc1Br,81.8%,52.2%,,44.6%,68.7%,,45.4%,79%,73.5%,62.9%,104%,60.7%,50.5,46.8%,65.8%,59%,37.2%,64.4%,77.8%,76.9%
CN1CCN(c2ccc(N3Cc4ccccc4OC4=C3C(=O)c3c(O)ccc(O)c3C4=O)cn2)CC1,-95.9% (active),,-84.2% (active),-75.1% (active),-6.04% (active),,-58.3% (active),-88.9% (active),-76.8% (active),-74.9% (active),-42.8% (active),-21.8% (active),11,-4.98% (active),1.25% (active),-61.9% (active),-59.9% (active),-71.4% (active),-60% (active),-93.6% (active)
COc1cc(Cn2c(-c3ccccc3)cc3c2-c2oncc2CC3)cc(OC)c1OC,-21.1% (active),11.8%,,47.1%,44.8%,,-3.28% (active),58.8%,21.9%,27.6%,4.59% (active),-17.3% (active),44.5,24.1%,20.6%,18.4%,47.5%,39.4%,49.7%,9.54% (active)
O=C(Cc1ccc(Nc2ccnc(C(F)(F)F)c2)cc1)N/N=C/c1ccccc1O,39.3%,,38.8%,27.9%,28.6%,30%,24.1%,34.7%,8.64% (active),14.6%,75.4%,30.8%,31.1,23.8%,71.1%,10.8%,10.8%,9.12% (active),106%,49%
